Source: PubChem BioAssay
D1 agonist – agonists of human D1 dopamine receptor. AID 504660. HEK293 T-REx D1 cells, calcium flux, agonist mode. P21728. activation, % at 2 µM. actives 1% (n = 360,000); in the data active means activation above about 30%; further: 0% is about no effect
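Tetracycline-induced HEK293 TREx D1 cells, force-coupled to calcium signalling, were dye-loaded with a no-wash calcium kit. Compound was pin-added after a 10 s baseline. Fluorescence was read kinetically at 1 cycle/s for 180 s, with calcium rises flagged as agonism.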
ERG Ets-DNA blk – ERG Ets/DNA interaction inhibition. P11308. fluorescence polarization, His-ERG Ets domain / labelled DNA. Potency, µM (top dose mostly 76.9 µM), for inactives: at the top dose FP activity, negative = inhibition, hits mostly inhibitors. actives 0.028% (n = 370,000). AID 624246; active means well fitted inhibition curve with a large enough effect in the polarisation, with a control signal flat; inconclusive means small, poorly fitted or top-dose-only effect, or effect the other way, or a change in a side signal; inactive means no such curve, though single readings can be large or run the other way; the % refers to the polarisation;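 further: polarization taken with two DNA probes labelled with fluorescein and Texas red; potency means the concentration at half of the fitted maximal effect; % of control where 0% means no effect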
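His-tagged ERG Ets domain (1 uM in the protein solution; 300mM KCl, 50mM Tris-HCl, 1mM EDTA, 1mM DTT, pH 7.5) received compound, then a probe mix of 5 nM fluorescein-DNA and 100nM Texas-615-DNA. Fluorescence polarization was read for both dyes.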
D1 antag – antagonists of human D1 dopamine receptor | AID 504652 | HEK293 TREx D1 cells, calcium flux, dopamine EC80; active compounds read low | actives 3.2% (n = 360,000) | P21728 | activity change, negative = inhibition, % at 10 µM; in the data active means activity change below about -30%; further: on the % scale 0 is the no-effect control and ±100 the full control effect
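Compound effects on dopamine-evoked calcium signalling were measured in tetracycline-induced HEK293 Trex D1 cells. Dopamine at EC80 followed a 180 s compound pre-read, and fluorescence was tracked kinetically for 180 s more.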
D3 antag – blocks the human D3 dopamine receptor. P35462. D3R cells, DiscoveRx beta-arrestin luminescence, antagonist mode; active compounds read low. max response, negative = inhibition, %. actives 2.5% (n = 360,000); in the data active means max response below about -50%; inconclusive means no clear call, values can overlap the other calls; further: on the % scale 0 is the no-effect control and ±100 the full control effect
Target sequence (P35462 whole entry, looked up): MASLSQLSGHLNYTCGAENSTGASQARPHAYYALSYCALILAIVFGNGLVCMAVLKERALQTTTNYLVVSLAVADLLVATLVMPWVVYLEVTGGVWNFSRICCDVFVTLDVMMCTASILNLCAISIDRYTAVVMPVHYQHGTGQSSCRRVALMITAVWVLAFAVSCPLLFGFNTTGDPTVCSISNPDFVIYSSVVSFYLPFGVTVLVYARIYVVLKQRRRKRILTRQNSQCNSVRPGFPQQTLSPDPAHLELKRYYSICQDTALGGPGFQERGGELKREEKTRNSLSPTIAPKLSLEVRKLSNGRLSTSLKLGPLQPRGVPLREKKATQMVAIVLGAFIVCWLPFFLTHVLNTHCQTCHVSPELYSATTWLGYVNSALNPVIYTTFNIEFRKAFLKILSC
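Cells plated overnight at 1500 cells/well, then exposed to library compounds with dopamine controls for 90 minutes at 37 degrees C. DiscoveRx reagent added for 30–60 minutes at room temperature; luminescence read, quantitative HTS format.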
D3 ag – D3 dopamine receptor (human) agonism | P35462 | D3R DiscoveRx beta-arrestin cells, luminescence, 90 min | max activation, % | actives 0.58% (n = 410,000) | AID 652048; in the data active means max activation above about 30%; further: 0% is about no effect
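Agonist-mode cell screen: cells plated at 1500/well and incubated overnight at 37 °C, then exposed to library compounds for 90 min at 37 °C. Detection reagent was added for 30–60 min at room temperature, and luminescence was read.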
D1 potentiator – potentiators of human D1 dopamine receptor; actives 0.036% (n = 360,000); AID 504651; HEK293 TREx D1 cells, calcium flux, dopamine EC20 potentiation; potentiation, % at 10 µM; in the data active means potentiation above about 30%; further: 0% is about no effect
* marks the source's active call; other numbers are inactive results. This is a sample that favours compounds with a hit; in the whole collection about 6.1% have one here.

Screening Cc1snc2sc(C(=O)c3ccc(F)cc3)c(N)c12 returned D1 agonist 3, ERG Ets-DNA blk -1%, D1 antag -15, D3 antag -10, D3 ag -7 and D1 potentiator -2.
CN(Cc1ccccc1)c1nc(CN2CCOCC2)nc2scc(-c3ccccc3)c12 was read as D1 agonist 6, ERG Ets-DNA blk 1%, D1 antag 13, D3 antag -3, D3 ag -8 and D1 potentiator 1.
Screening O=S1(=O)c2ccccc2N(Cc2ccc(F)cc2)c2ccccc21 returned D1 agonist 3, ERG Ets-DNA blk 0%, D1 antag 26, D3 ag -11 and D1 potentiator -4.
`COc1ccc(C(=O)Oc2cccnc2)cc1` gave D1 agonist 1, ERG Ets-DNA blk -18%, D1 antag -32*, D3 antag 0, D3 ag -2 and D1 potentiator -5.
`O=S(=O)(CCN1CCN(C(c2ccccc2)c2ccccc2)CC1)C(F)(F)F` gave D1 agonist 4, ERG Ets-DNA blk -9%, D1 antag -9, D3 antag -50*, D3 ag 0 and D1 potentiator -2.
For CS(=O)(=O)N(Cc1ccc(Cl)cc1)c1ccc(C(=O)Nc2cccnc2)cc1 the results were D1 agonist 16, ERG Ets-DNA blk -8%, D1 antag -38*, D3 antag -23, D3 ag 14 and D1 potentiator -10.
Screening O=C(Cn1c2[n+](c3ccc(C(F)(F)F)cc31)CCCCC2)c1cccc([N+](=O)[O-])c1 returned D1 agonist 2, ERG Ets-DNA blk 3%, D1 antag -5, D3 antag -89*, D3 ag -12 and D1 potentiator 1.
Screening Cc1cc(OCc2cc(C(=O)N(C)CCOc3ccccc3)no2)cc(C)c1Cl returned D1 agonist 37*, ERG Ets-DNA blk -9%, D1 antag -4, D3 antag 11, D3 ag 1 and D1 potentiator -7.
CCOC(=O)C1=C(CNCc2ccc(C)cc2)NC(=O)NC1c1cc(C)ccc1C (stereo unspecified) was read as D1 agonist 4, ERG Ets-DNA blk 5%, D1 antag -11, D3 antag 22, D3 ag 23 and D1 potentiator -2.
CCOc1ccc(-c2cc(C(=O)NCc3ccc(C)cc3)c3ccccc3n2)cc1 was read as D1 agonist 0, ERG Ets-DNA blk 3%, D1 antag 3, D3 ag 2 and D1 potentiator -3.
COc1cccc(C2=NN(S(C)(=O)=O)C(c3cn(-c4ccccc4)nc3-c3cccs3)C2)c1 (stereo unspecified) was read as D1 agonist 1, ERG Ets-DNA blk 4%, D1 antag -39*, D3 ag 9 and D1 potentiator -2.
Screening CCN1CC2([N+](=O)[O-])C=CC(=O)C([N+](=O)[O-])(C1)C2CC(=O)c1ccccc1 (stereo unspecified) returned D1 agonist -1, ERG Ets-DNA blk 9%, D1 antag -3, D3 antag -68*, D3 ag 1 and D1 potentiator -7.
Screening S=C(NCCC(c1ccccc1)c1ccccc1)Nc1cccc(Cl)c1 returned D1 agonist 3, ERG Ets-DNA blk -3%, D1 antag -49*, D3 antag 3, D3 ag -3 and D1 potentiator -4.
`O=C1CSC(=Nc2ccc(O)cc2)N1` gave D1 agonist 3, ERG Ets-DNA blk 25%, D1 antag -3, D3 antag -9, D3 ag -2 and D1 potentiator -6.
COc1ccccc1-c1noc(-c2ccccc2)n1 was read as D1 agonist -1, ERG Ets-DNA blk -1%, D1 antag 18, D3 antag -9, D3 ag -4 and D1 potentiator 4.
For OC(CCN1CCCCC1)(c1ccccc1)C1C[C@@H]2C=C[C@H]1C2 (stereo partly specified) the results were D1 agonist 12, ERG Ets-DNA blk -9%, D1 antag 24, D3 antag inconclusive, D3 ag -50 and D1 potentiator -4.
COc1ccc(COC(=O)CN2C(=O)NC3(CC(C)CC(C)(C)C3)C2=O)cc1F (stereo unspecified) was read as ERG Ets-DNA blk -4%, D3 antag -21 and D3 ag -12.
CC1CCCCN1C(=O)CN1CCC(c2nc3ccc(Cl)cc3[nH]2)CC1 (stereo unspecified) was read as D1 agonist 2, ERG Ets-DNA blk 11%, D1 antag -7, D3 antag -3, D3 ag 0 and D1 potentiator -1.
`CCOC(=O)COc1c(OC)cc(Cl)cc1C1Nc2ccccc2C(=O)N1c1ccccc1` (stereo unspecified) gave D1 agonist 4, D1 antag 1, D3 antag -59*, D3 ag 0 and D1 potentiator 0.
O=C(CN1C2=NCCCN2c2ccccc21)c1ccc(Br)s1 was read as D1 agonist 14, ERG Ets-DNA blk -14%, D1 antag -6, D3 antag -54*, D3 ag -16 and D1 potentiator -2.
Screening Cc1cc(/C=N/NC(N)=S)c(O)c(/C=N/NC(N)=S)c1 returned D1 agonist 277*, ERG Ets-DNA blk inconclusive, D1 antag 1, D3 antag 0, D3 ag 3 and D1 potentiator 2.
For Nc1nonc1C(=O)NCCNCc1c(OCc2ccccc2F)ccc2ccccc12 the results were D1 agonist 11, ERG Ets-DNA blk 1%, D1 antag -45*, D3 antag -55*, D3 ag -53 and D1 potentiator -9.
`Cc1cccc(OCCC(=O)Nc2ccc(F)c(F)c2)c1` gave D1 agonist 9, ERG Ets-DNA blk -9%, D1 antag -38*, D3 antag -8, D3 ag -18 and D1 potentiator -6.
For Cc1ccccc1CN1CCN(C(=O)c2ccco2)CC1 the results were D1 agonist 1, ERG Ets-DNA blk -12%, D1 antag 8, D3 antag 8, D3 ag 3 and D1 potentiator -5.
For COc1ccc(NC(=O)c2ccc(C)cc2)cc1 the results were D1 agonist 1, ERG Ets-DNA blk -10%, D1 antag 3, D3 antag 14, D3 ag -1 and D1 potentiator 18.
`O=C(OC1CCOC1=O)c1ccccc1C(=O)c1ccc(Cl)c([N+](=O)[O-])c1` (stereo unspecified) gave D1 agonist 1, ERG Ets-DNA blk 8%, D1 antag 3, D3 antag inconclusive, D3 ag -11 and D1 potentiator -3.
O=C(/C=C/c1ccccc1)NC(=S)Nc1ccc(CN2CCOCC2)cc1 was read as D1 agonist 7, ERG Ets-DNA blk 4%, D1 antag -13, D3 antag -57*, D3 ag -17 and D1 potentiator -9.
